Screening results (PubChem)
Shown are actives, neighbours in structure and some others; about 1.7% of the full set was active somewhere.
GRP78 ERSR act: ER stress response induction in glioma. 0.02% of 420,000 active. U87-MG GRP78 promoter luciferase reporter, 16 h. Potency, µM, inactives show at the top dose activation, most hits filed as activators. AID 602332; also: series mostly up to about 76 µM; % of control where 0% means no effect; nearly all actives have a fitted effect of over 35% in size
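Stably transfected U87-MG human glioma cells carrying a GRP78-based luminescent sensor were seeded at 1000 cells/well, pin-dosed with compounds and incubated 16 h. Luciferase reagent was then added, and end-point luminescence was read after 10 min at room temperature.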
TrxR1 substrate: is turned over as a substrate by rat TrxR1. AID 588456. 0.01% of 390,000 active. Potency, µM (doses to about 114 µM), inactives show at the highest dose activity change, negative = substrate turnover. purified TrxR1 substrate turnover, NADPH consumption readout; also: % is scaled to controls: 0 for no effect and ±100 for the full control effect; nearly all actives have a fitted effect of over 50% in size
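Rat TrxR1, dispensed at 90 nM, was prereduced with 400 uM NADPH (final) for 5 min at ~22 deg C, then incubated with compound 15 min before 400 uM selenite. A first-read NADPH fluorescence drop versus no-compound background flagged substrates.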
mIDH1 inhibitor: inhibitors of human mutant IDH1 R132H; AID 602179; 0.093% of 390,000 active; Potency, µM (highest dose often 76.6 µM), inactives show at the highest dose activity change, negative = inhibition, actives largely listed as inhibitors; IDH1-R132H enzyme, NADPH consumption, diaphorase/resazurin fluorescence; also: % is scaled to controls: 0 for no effect and ±100 for the full control effect; nearly all actives have a fitted effect of over 65% in size
Target sequence (O75874 whole entry R132H, stated change not applied): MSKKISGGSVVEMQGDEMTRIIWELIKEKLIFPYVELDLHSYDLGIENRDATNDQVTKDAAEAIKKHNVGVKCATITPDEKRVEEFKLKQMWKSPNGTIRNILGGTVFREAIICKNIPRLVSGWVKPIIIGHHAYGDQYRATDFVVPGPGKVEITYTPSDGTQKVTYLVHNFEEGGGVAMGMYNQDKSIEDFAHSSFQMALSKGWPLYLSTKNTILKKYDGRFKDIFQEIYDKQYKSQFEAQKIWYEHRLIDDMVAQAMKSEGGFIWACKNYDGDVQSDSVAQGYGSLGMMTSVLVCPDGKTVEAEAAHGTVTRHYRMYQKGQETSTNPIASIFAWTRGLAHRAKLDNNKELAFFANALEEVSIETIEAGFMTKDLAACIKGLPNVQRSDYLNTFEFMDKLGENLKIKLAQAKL
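IDH1-R132H (0.5 ug/mL) preincubated 30 min with compound, then NADPH (0.016 mM) and alpha-KG (2 mM) added; 80 min at RT, pH 7.5. Remaining NADPH coupled via diaphorase/resazurin to fluorescence (540/590 nm); concentration-response curves normalized to no-enzyme control.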
rTrxR1 inhibitor: inhibitors of rat thioredoxin reductase 1; recombinant rTrxR1, NADPH fluorescence consumption, selenite substrate; Potency, µM (series often up to 114 µM), inactives show at the top dose activity change, negative = inhibition, usual class: inhibitors; 1% of 390,000 active; AID 588453; also: % is scaled to controls: 0 for no effect and ±100 for the full control effect; nearly all actives have a fitted effect of over 65% in size
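Rat TrxR1 (90 nM in the dispensed reagent) was pre-reduced with 400 uM NADPH for 5 min at room temperature, then incubated with compound for 15 min. After 400 uM selenite was added, NADPH fluorescence (Ex 340/Em 450 nm) was followed for 8 min.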
12-LOX inh: ALOX12 (human) lipoxygenase inhibition. Potency, µM (doses to about 108 µM), for inactives: at the top dose activity change, negative = inhibition, hits mostly inhibitors. AID 1671190. purified 12hLO, xylenol orange hydroperoxide absorbance. P18054. 1.1% of 580,000 active; also: % is scaled to controls: 0 for no effect and ±100 for the full control effect
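Purified human 12hLO (150 nM final) in 25 mM Hepes, 0.01% Triton X-100, pH 7.0 was preincubated 15 min at room temperature with compound. Then 40 uM arachidonic acid was added, 30 min. Hydroperoxide was read by Fe-XO absorbance ratio 573/405 nm.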
Apoferritin bind: candidate novel general anesthetic via apoferritin binding | P02791 | apoferritin/1-aminoanthracene competitive binding, fluorescence | Potency, µM (doses to about 77.5 µM), inactives show at the highest dose activity change, negative = displacement, actives largely listed as inhibitors | 0.074% of 350,000 active; also: % is scaled to controls: 0 for no effect and ±100 for the full control effect; nearly all actives have a fitted effect of over 20% in size
Target sequence (P02791 2-175 limits assumed): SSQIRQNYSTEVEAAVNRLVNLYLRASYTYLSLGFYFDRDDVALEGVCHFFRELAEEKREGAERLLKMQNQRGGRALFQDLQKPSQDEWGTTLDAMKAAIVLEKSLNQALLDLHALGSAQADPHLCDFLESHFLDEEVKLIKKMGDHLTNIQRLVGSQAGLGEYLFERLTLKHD
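Apoferritin-based anesthetic binding model; compound displacement of fluorescent 1-AMA measured as endpoint fluorescence after 10 minutes at room temperature, scaled to free-ligand and complex controls.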
* hit, by the source's call; ? = inconclusive; nt = not tested or not shown; ! = repeats disagree; [ ] = another dose, or the depositor's remark. Calls follow the shape of the dose curve; as a rule, active = well fitted curve in the direction sought with a large enough effect; inconclusive = small, poorly fitted or top-dose-only effect, or another doubt; inactive = no such curve, though single readings can be large; an effect the other way counts as inactive or inconclusive. Potency is read from the fitted curve at half-maximal effect.

SMILES	GRP78 ERSR act	TrxR1 substrate	mIDH1 inhibitor	rTrxR1 inhibitor	12-LOX inh	Apoferritin bind
OC[C@@H]1CN(Cc2ccc(Cl)cc2)C[C@H](n2cnc3c(NCc4ccc(F)cc4)ncnc32)O1	-4%	nt	nt	nt	-8%	nt
O=C(/C=C/c1ccco1)N(Cc1cccs1)Cc1cccs1	nt	nt	nt	nt	8.9µM*	nt
O=C(COC(=O)CSc1cccc2cccc(Cl)c12)Nc1ncc(C(F)(F)F)cc1Cl	0%	-9%	-5%	-19%	28µM*	?
Cc1cc(=O)oc2cc(OC(=O)c3nn(C(C)C)c(=O)c4ccccc34)ccc12	-1%	658%	3%	25µM*	-5%	312%
COc1ccc(CNCc2ccc(C)s2)cc1OCC(O)CN1CCCCC1 (centres undefined)	nt	nt	nt	nt	0%	nt
O=C(NC1CC1)c1ccccc1OCC1CCCN(CC2=Cc3ccccc3OC2)C1 (centres undefined)	nt	nt	nt	nt	25%	nt
O=C(N/N=C/c1ccco1)c1cccc(N2Cc3ccccc3C2)c1	-3%	3%	-5%	50µM*	-12%	-11%
S=c1[nH]c(-c2ccccc2)cn1/N=C/c1ccc(Br)cc1	-3%	8%[57.1 µM]	-3%	-34%	40µM*	0%
O=C(/C=C/c1ccc(O)c(O)c1)c1ccc(S(=O)(=O)N2CCCCCC2)cc1	?	-10%	?	-15%	22µM*	?
O=C(NCc1ccc2c(c1)OCO2)c1cc2c(s1)CSC2	2%	9%[57.1 µM]	1%	12%[57.1 µM]	1%[57.4 µM]	-3%
COc1ccc(OCc2nnc3n2N=C(c2ccc(C)cc2)CS3)cc1	10%	2%[57.1 µM]	-4%	12%[57.1 µM]	0%	11µM*
COc1cccc(NC(=O)NCCCSC2CCCCC2)c1	2%	0%[57.1 µM]	0%	2%[57.1 µM]	-7%	?
C#CCN(C[C@@H]1[C@@H](OC(=O)Nc2cccs2)[C@@H](OC(=O)Nc2cccs2)Cn2c(=O)n(CCCCCC)c(=O)n21)S(=O)(=O)c1ccc(C)cc1	-6%	nt	2%	nt	10µM*	nt
CCOC(=O)c1cnc(-n2nc(C)cc2C)nc1Nc1ccccc1OC	nt	nt	nt	nt	nt	-11%
CN(C)CC1CCC/C(=C\c2ccc(OC(=O)c3ccc(Cl)cc3)cc2)C1=O (centres undefined)	-8%	9%[11.4 µM]	3%	-12%[11.4 µM]	25µM*	nt
Cc1cccc(CS(=O)(=O)c2ncc(Cl)c(C(=O)Nc3nc4ccc(F)cc4s3)n2)c1	-1%	5%	16%	3.2µM*	-14%	?
Cc1c(CC(=O)N2CCCC2)c(=O)oc2cc(O)ccc12	nt	nt	nt	nt	-3%	nt
CCS[C@H]1CCN2C(=O)c3cc(-c4ccc(F)cc4F)ccc3NC(=O)[C@H]12	nt	nt	nt	nt	45µM*	nt
Cc1oc(-c2ccccc2F)nc1CS(=O)CC(=O)NC1CCCC1 (centres undefined)	-8%	9%	-8%	28µM*	0%	-11%
CC1(C)Cc2c(C#N)c(N3CCN(C(=O)c4ccco4)CC3)nc(-c3ccco3)c2CS1	0%	27%	2%	7.1µM*	2%	-21%
Cc1cccc(O[C@H]2COCCN(c3nc4ccccc4s3)C2)n1	nt	nt	nt	nt	17%[176 µM]	nt
COc1ccc(OC)c(S(=O)(=O)N2[C@@H]3CC[C@H]2CC(NC(=O)c2ccc(F)cc2)C3)c1 (some centres undefined)	nt	nt	nt	nt	16%	nt
O=C(CS(=O)(=O)Cc1coc(-c2ccccc2)n1)N1CCCCC1	nt	nt	nt	nt	-30%	nt
O=S(=O)(Nc1cc2nc3ccccc3nc2n1Cc1ccccc1)c1ccc(Cl)cc1	-5%	?	-3%	-8%	45µM*	-11%
COCCNc1nc(-c2ccc(N3CCCC3=O)cc2)cs1	nt	nt	nt	nt	11µM*	nt
SMILES	GRP78 ERSR act	TrxR1 substrate	mIDH1 inhibitor	rTrxR1 inhibitor	12-LOX inh	Apoferritin bind
CN(C)c1ccc(C=c2c3ccccc3n3c2c2ccccc2[n+]3C)cc1	-11%	-19%	46µM*	32µM*	5µM*	nt
O=C(O)c1cccc(Cn2c(Cl)c(/C=N/Nc3ccccc3)sc2=O)c1	-1%	-8%	-9%	8.9µM*	nt	-11%
O=C(CCN1C(=O)/C(=C/c2ccc(Cl)cc2)SC1=S)Nc1cccc(C(=O)O)c1	-1%	-1%[57.1 µM]	0%	-3%[57.1 µM]	-27%	2%
O=C(N/N=C/C=C/c1ccccc1[N+](=O)[O-])c1cccs1	3%	-2%	4%	1%	-14%	-15%
COC(=O)C1=C(C)NC(=O)C1(NC(=O)c1cc(OC)c(OC)c(OC)c1)C(F)(F)F (centres undefined)	nt	1%	nt	11%	-22%	6%
Cc1ccc(Cc2c(C)nc3nc(CC(=O)Nc4ccc(F)cc4)nn3c2C)cc1	nt	nt	nt	nt	-52%	nt
Cc1ccc(-c2csc3ncn(-n4c(C)ccc4C)c(=O)c23)o1	-5%	-1%	1%	32µM*	?	-19%
Cc1ccc(S(=O)(=O)N=Nc2c(O)[nH]c3ccccc23)cc1	1%	-3%	46µM*	-12%	?	-13%
CCNc1ccc(Br)cc(C(=O)/C=C/c2ccccc2Cl)c1=O	4%	-4%	10%	?	8.9µM*	nt
CCOc1ccccc1Nc1nc(-c2sc(NC(=O)c3ccco3)nc2C)cs1	0%	-6%	0%	6%	-15%	-12%
C/C(=N\NC(=O)c1cccc(N/N=C(\C)c2ccccc2)c1)c1ccccc1	5%	-23%[57.1 µM]	5%	6%[57.1 µM]	?	?
Clc1ccc(CNc2cc(-c3ccccc3)nc3nncn23)cc1	8%	-9%	16%	-8%	-16%	-19%
C/C(=N\NC(N)=S)c1ccc2c(c1)OCCO2	-2%	3%[57.1 µM]	2%	-8%[57.1 µM]	?	-10%
Clc1cccc(Cc2c(-c3ccco3)nc3c4ccccc4ccn23)c1	nt	nt	nt	nt	10µM*	nt
COC(=O)CSc1nnc2c3c(c(C#N)c(Nc4ccccc4)n12)CC(C)(C)OC3	nt	nt	nt	nt	6%	nt
CSc1ccc(/C=C/c2nc3ccccc3n2S(=O)(=O)c2ccc(Br)cc2)cc1	-10%	24%	8%	-2%	-4%	99%
CN(C)Cc1nnc(C2CCCN(C(=O)c3cccc(N(C)C)c3)C2)n1C (centres undefined)	nt	nt	nt	nt	45%	nt
Cc1ccc(S(=O)(=O)Nc2ccc3cc([N+](=O)[O-])ccc3c2[N+](=O)[O-])cc1	-7%	-7%[57.1 µM]	6%	-6%[2.29 µM]	22µM*	nt
CC1=NN(c2ccc(C)cc2)C(=O)/C1=C/c1ccc(-c2cc([N+](=O)[O-])ccc2O)o1	-1%	0%	0%	-7%	20µM*	-22%
CCOC(=O)N1CCN([N+]([O-])=NOc2ccc([N+](=O)[O-])cc2C#N)CC1	nt	nt	nt	nt	16%[57.4 µM]	nt
